Screens deposited in PubChem by National Center for Advancing Translational Sciences (NCATS).
Shown are actives, neighbours in structure and some others; about 0.44% of the full set was active somewhere.
EPAC2 ag = activates human EPAC2 exchange factor. hit rate 0.079% among 360,000. EPAC2 activation, biochemical qHTS; response scale: 100% = 6.5 mM cAMP response. Potency, µM (doses to about 154 µM), usual class: activators. Q8WZA2. AID 720711; note: nearly all actives have a fitted effect of over 50% in size
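Compounds were added across a concentration range to EPAC2 (100 nM), RAP1B-BODIPY-GDP (250 nM) and GDP (50 uM). After 5 min at room temperature, fluorescence was recorded at 5-min intervals for 30 min.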
EPAC1 antag = antagonists of human EPAC1; EPAC1 GEF assay, Rap1b-BODIPY-GDP exchange fluorescence; Potency, µM (series often up to 115 µM), usual class: inhibitors; hit rate 0.14% among 360,000; note: nearly all actives have a fitted effect of over 50% in size
EPAC2 antag = blocks human EPAC2 exchange factor; Q8WZA2; EPAC2 GEF exchange of Rap1B-BODIPY-GDP, fluorescence; Potency, µM (titrated, usually from 114 µM), hits mostly inhibitors; hit rate 0.18% among 360,000; note: nearly all actives have a fitted effect of over 45% in size
USP2a inh = blocks human ubiquitin-specific protease USP2a; O75604; USP2 core, Ub-CHOP2 coupled fluorogenic reporter, 485/531; Potency, µM (doses to about 38.3 µM), hits mostly inhibitors; hit rate 0.01% among 330,000
Target sequence (O75604 whole entry, looked up): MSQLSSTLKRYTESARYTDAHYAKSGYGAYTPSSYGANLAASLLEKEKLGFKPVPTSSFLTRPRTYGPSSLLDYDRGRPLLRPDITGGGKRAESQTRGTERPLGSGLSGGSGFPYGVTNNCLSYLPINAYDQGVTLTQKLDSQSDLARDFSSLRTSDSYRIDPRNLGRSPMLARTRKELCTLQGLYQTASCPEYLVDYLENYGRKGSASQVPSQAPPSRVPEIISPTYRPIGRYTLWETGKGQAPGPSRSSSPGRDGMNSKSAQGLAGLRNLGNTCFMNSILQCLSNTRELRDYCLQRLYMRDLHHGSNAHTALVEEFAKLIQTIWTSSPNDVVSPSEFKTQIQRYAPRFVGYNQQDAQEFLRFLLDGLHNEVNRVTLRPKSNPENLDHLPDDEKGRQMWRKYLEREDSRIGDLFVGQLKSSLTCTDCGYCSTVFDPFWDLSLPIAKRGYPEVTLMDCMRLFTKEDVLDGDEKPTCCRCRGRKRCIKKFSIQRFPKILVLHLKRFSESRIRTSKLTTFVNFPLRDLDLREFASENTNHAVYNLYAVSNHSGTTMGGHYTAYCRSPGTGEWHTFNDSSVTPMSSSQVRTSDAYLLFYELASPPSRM
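Deubiquitinase activity read as fluorescence (485/531 nm) after Ub-CHOP2 cleavage activates the enterokinase reporter on its substrate; USP2 core 10nM, Ub-CHOP2 and substrate 25nM each, 30min compound preincubation then 60min RT; data normalized to NEM, curves fitted.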
USP1-UAF1 inh = blocks the human USP1/UAF1 deubiquitinase complex. O94782. recombinant USP1/UAF1, Ub-Rhodamine cleavage fluorescence. Potency, µM (highest dose often 57.1 µM), most hits filed as inhibitors. hit rate 0.23% among 390,000; note: nearly all actives have a fitted effect of over 60% in size
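USP1/UAF1 complex (1 nM) preincubated 15 min at room temperature with compound, then Ub-Rho substrate (150 nM final) added. Kinetic fluorescence at 480/540 nm over 6 reads at 60 s intervals; 50 mM HEPES pH 7.8, 0.5 mM EDTA, 0.1 mg/ml BSA, 1 mM TCEP, 0.01% Tween-20.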
EPAC1 agonist = EPAC1 (human) agonism. O95398. EPAC1 agonist qHTS, biochemical assay; response scale: 100% = response to 6.5 mM cAMP. Potency, µM (series often up to 154 µM), hits mostly activators. hit rate 0.073% among 360,000; note: nearly all actives have a fitted effect of over 60% in size
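Read-out is the fluorescence drop as BODIPY-GDP leaves Rap1B (480 nm excitation, 540 nm emission), recorded every 5 minutes over 30 minutes. Reactions held 100 nM EPAC1, 250 nM Rap1B–BODIPY-GDP and 50 uM GDP, with 6.5 mM cAMP setting full activation.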
A number is an active result; n = inactive; u = inconclusive; x = not tested or not shown. Calls come from the whole dose curve; as a rule, active = well fitted curve in the direction sought with a large enough effect; inconclusive = small, poorly fitted or top-dose-only effect, or another doubt; inactive = no such curve, though single readings can be large; an effect the other way counts as inactive or inconclusive.

SMILES | EPAC2 ag | EPAC1 antag | EPAC2 antag | USP2a inh | USP1-UAF1 inh | EPAC1 agonist
CC(OC(=O)/C(C#N)=C/c1ccc(N(C)C)cc1)C(=O)N(C)c1ccccc1 (stereo not given) | 63.1µM | n | n | n | u | 56.2µM
COc1ccc(NC(=O)Cn2c(=O)n(CCC(=O)NCc3ccccc3OC)c(=O)c3ccccc32)cc1Cl | x | x | x | x | n | x
CCN(CC)c1ccc(C=C2C(=O)OC3(CCCCC3)OC2=O)cc1 | n | n | n | n | n | n
COc1cc(NCCCC(C)N)c2ncccc2c1 (stereo not given) | n | u | n | n | 5.01µM | n
CCOC(=O)C1CCN(C(c2ccc(C)cc2)c2sc3nc(-c4ccco4)nn3c2O)CC1 (stereo not given) | x | x | x | x | n | x
CCCCC(CC)CNC(=O)CN(C)S(=O)(=O)c1ccc2c(c1)c(=O)n(C)c(=O)n2C (stereo not given) | x | x | x | x | n | x
Cc1cc(Nc2ccccc2)n(-c2nc3ccccc3[nH]2)n1 | 6.3µM | n | n | n | n | n
CCOC(=O)c1[nH]c(C)c(C(=O)NC(C)(C)C)c1C | 6.3µM | n | n | n | n | n
O=C(O)c1cccc(CN2C(=O)c3ccccc3C2=O)c1 | n | n | n | n | n | n
COc1cc(/C=C/C(=O)NC(=O)c2ccccc2O)ccc1O | n | n | n | n | n | n
Cc1ccc(Cl)cc1N1CCN(C(=O)c2ccc(NC(=O)c3nsc4ccccc34)cc2)CC1 | x | x | x | x | n | x
CCCN1C=CC(=CC=C(C#N)C#N)C=C1 | n | n | n | u | 22.4µM | n
CCCCCCc1cc2cc(-c3nnc(-c4ccccc4O)o3)c(=O)oc2cc1O | u | n | n | n | 8.9µM | u
O=C(O)c1cc(O)ccc1O | n | n | n | x | n | n
O=C(/C=C/c1ccccc1)c1c[nH]c2ccccc12 | n | n | n | n | n | n
COc1cccc2cc(/C(=N/O)c3ccccc3)oc12 | n | n | 50µM | n | n | n
COc1cccc(-c2ccc(C#N)c(OC(=O)c3ccc(Cl)cc3)n2)c1 | 6.3µM | n | n | n | n | n
Cc1ccc(C(=O)NN2C(=O)/C(=C/c3cccn3C)SC2=S)cc1 | n | n | n | n | u | n
N#C/C(=C\c1ccc(O)c([N+](=O)[O-])c1)c1nc2ccccc2s1 | n | u | u | n | u | n
Cc1nn(C)c(C)c1N1C(=O)c2cccc3c(N)ccc(c23)C1=O | 100µM | n | n | u | 25.1µM | 100µM
O=C(NCc1cccc(F)c1)c1cccc2c1C(=O)c1ccc(N3CCC(Cc4ccccc4)CC3)cc1S2(=O)=O | n | n | n | u | 7.9µM | n
O=C(NCCSCc1cccc(Cl)c1)C1CCN(S(=O)(=O)Cc2ccccc2)CC1 | x | x | x | x | n | x
O=C(Nc1ccc2nc(-c3cccs3)[nH]c2c1)c1cccs1 | n | n | n | n | n | n
C=CCN1C=CC(=CC=C(C#N)C#N)C=C1 | n | n | n | u | n | n
Cn1c(-c2sccc2OCc2ccc(Cl)cc2Cl)n[nH]c1=S | n | 89µM | n | n | n | n
SMILES | EPAC2 ag | EPAC1 antag | EPAC2 antag | USP2a inh | USP1-UAF1 inh | EPAC1 agonist
O=c1cc(-c2ccc(O)cc2)oc2c(-c3c(O)cc(O)c4c(=O)cc(-c5ccc(O)cc5)oc34)c(O)cc(O)c12 | n | n | n | n | n | n
CCOC(=O)c1c(C)sc(-c2c(-c3cc(C)ccc3C)[nH]c3c2c(=O)n(C)c(=O)n3C)c1O | x | x | x | x | 28µM | x
CC(=O)N1CCCc2cc(S(=O)(=O)N3CCCC(C(=O)Nc4cccc(Cl)c4C)C3)ccc21 (stereo not given) | x | x | x | x | n | x
O=C1c2cccc3c(O)ccc(c23)C(=O)N1Cc1ccccc1 | 89.1µM | n | n | u | 6.31µM | 100µM
O=S(=O)(c1ccc(N=C2NN=C(c3cc(F)ccc3F)CS2)cc1)N1CCOCC1 | n | n | n | n | u | n
C[n+]1cccc2c(Br)ccc([O-])c21 | u | u | u | n | 5.01µM | n
COc1cc(/C=C/C(O)=C/C(=O)/C=C/c2ccc(O)cc2)ccc1O | n | n | n | n | 28µM | n
CCc1noc(-c2ccc(N(C)Cc3ccc(OC)cc3)c([N+](=O)[O-])c2)n1 | x | x | x | x | n | x
O=C(NCc1cccc(C(F)(F)F)c1)c1cccc2c1C(=O)c1ccc(N3CCC(Cc4ccccc4)CC3)cc1S2(=O)=O | n | n | n | u | 25µM | n
COc1ccc(/C(O)=C/c2nc3ccccc3n(-c3ccccc3)c2=O)cc1 | 89µM | n | n | n | u | n
Cc1ccc(CNC(=O)c2cccc(NC(=O)N3CCSc4ncccc43)c2)cc1 | x | x | x | x | n | x
Cc1ccc(SCC(=O)OCC(=O)N(C)CC(=O)Nc2ccc(F)cc2)cc1C | n | n | n | n | n | 126µM
CC(=O)[C@@H]1[C@@H]2C(=O)N(c3ccc(F)c(Cl)c3)C(=O)[C@@H]2C2c3ccccc3C=CN21 (stereo not given in full) | x | x | x | n | x | x
CN(C)c1ccc(C=c2c3ccccc3n3c2cc(-c2ccccc2)[n+]3C)cc1 | n | n | n | x | 17.8µM | n
Nc1ccc(N(CCO)CCO)cc1 | n | n | n | n | 8.9µM | n
CN(CC(=O)Nc1ccc(F)cc1)C(=O)CSc1ccc2c(c1)OCCO2 | n | n | n | n | n | n
CC(C(=O)Nc1ccc(F)c(Cl)c1)N1Cc2ccccc2C1=O (stereo not given) | x | x | x | x | n | x
COc1ccc(OC)c(NC(=O)CSc2nc(O)cc(=O)n2CC(C)C)c1 | n | 56µM | n | u | n | n
COc1ccc(-n2ccnc(NCc3cccs3)c2=O)cc1 | x | x | x | x | n | x
CCOc1ccc(S(=O)(=O)NCCc2csc3nc(-c4cccc(C)c4)nn23)cc1 | x | x | x | x | n | x
Cc1cc(O)cc(C)c1NS(=O)(=O)c1ccc2ccccc2c1 | n | n | 11µM | n | n | n
O=C(Nc1cccc(Cl)c1)N(Cc1nc2ccccc2c(=O)[nH]1)Cc1cccs1 | n | n | n | n | n | 89µM
Cc1cc(C)cc(Nc2cc(=O)n(C3CCCCC3)c(=O)[nH]2)c1 | n | n | n | n | n | n
COCCCNC(=O)c1ccc2c3c(onc13)-c1ccccc1C2=O | 100µM | u | n | n | 20µM | 79µM
Nc1c(N2CCOCC2)cc(Cl)c2nonc12 | n | u | n | n | n | n
O=C(c1ccco1)[C@@H]1[C@@H]2C(=O)N(c3ccc(Br)cc3)C(=O)[C@@H]2C2c3ccccc3C=CN21 (stereo not given in full) | n | n | n | n | 16µM | n
O=C(O)c1[nH]c2ccccc2c1C(c1cc(Cl)cc([N+](=O)[O-])c1O)c1c(C(=O)O)[nH]c2ccccc12 | n | 25µM | n | n | 32µM | n
